Screening results: PubChem BioAssay, National Center for Advancing Translational Sciences (NCATS)
Marburg entry inh = blocks Marburg virus binding to or entry into cells; Marburg virus pseudotyped entry inhibition, cell reporter; Potency, µM (highest dose often 37.8 µM), without a hit: at the highest dose activity change, negative = inhibition, usual class: inhibitors; actives 1.8% (n = 300,000); AID 540276; calls by dose curve; tested in HEK293 cells; note: potency is the fitted concentration of half-maximal effect
FMDV inh = blocks foot and mouth disease virus | FMDV antiviral cell-based qHTS | Potency, µM (series often up to 57.9 µM), inactives show top-dose activity change, negative = inhibition, usual class: inhibitors | actives 1.2% (n = 410,000) | AID 1159524; calls by dose curve; tested in HEK293T cells; note: read-out not given here; potency is the fitted concentration of half-maximal effect; nearly all actives have a fitted effect of over 45% in size
Lassa entry inh = Lassa virus entry inhibition | Lassa virus pseudotype entry inhibition, cell reporter | Potency, µM (top dose mostly 37.9 µM), without a hit: top-dose activity change, negative = inhibition, actives largely listed as inhibitors | actives 1.2% (n = 300,000); calls by dose curve; tested in HEK293 cells; note: potency is the fitted concentration of half-maximal effect; nearly all actives have a fitted effect of over 50% in size
HCV inh = blocks hepatitis C virus; Huh7.5.1 HCVcc-Cre infection, luciferase reporter, 44 h; Potency, µM (doses to about 41.8 µM), for the others: at the top dose activity change, negative = inhibition, actives largely listed as inhibitors; actives 3.4% (n = 340,000); AID 651820; active = well fitted inhibition curve with a large enough effect; inconclusive = small, poorly fitted or top-dose-only effect, or another doubt; inactive = no such curve, though single readings can be large or run the other way; note: potency is the fitted concentration of half-maximal effect
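Reporter virus HCVcc-Cre (~0.5 moi) infects cells exposed to compound; seeding density 1,000 cells/well with 4 h settling beforehand. Luminescence, 15 sec read, taken 44 h post-infection following a 15 min RT substrate incubation.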
HCMV inh = blocks human cytomegalovirus replication; HFF cells, HCMV-luciferase reporter, 72 h; active compounds read low; activity change, negative = inhibition, % at 57.5 µM; actives 4.5% (n = 410,000); in the data active = activity change below about -60%; inconclusive = no clear call, values can overlap the other calls; inactive = above about -39%
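HFF cells seeded 16 h at 37C, treated with compounds, infected with luciferase-reporter HCMV at MOI 1 PFU/cell; luciferase read at 72 h post infection, normalized to buffer-only and Salinomycin controls.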
The depositor's hits bear a star; ? = inconclusive; / = no result given; [ ] = another dose, or the depositor's remark. The list is not random: actives were taken first. Their share in the collection is about 7.9%. % is set by controls: 0 for no effect and ±100 for the full control effect.

SMILES | Marburg entry inh | FMDV inh | Lassa entry inh | HCV inh | HCMV inh
CCOc1ccc(NCc2cccn2-c2nnc(N3CCC(C(=O)NCC(C)c4ccccc4)CC3)s2)cc1 (stereo not drawn) | ? | ? | / | / | -80*
CCC(=O)N1CCc2cc(CNS(=O)(=O)c3ccccc3F)ccc21 | / | 37% | -2%[46.1 µM] | / | 44
Cc1ccc(CN2CCc3nc(N4CCN(c5ncccn5)CC4)ncc3C2)cc1 | / | ? | ? | / | -15
Cc1ccc(Sc2ncccc2[N+](=O)[O-])cc1 | -4%[46.1 µM] | 0% | ? | 11% | -19
Cn1ccc(C(=O)OCC(=O)Nc2ccccc2Cl)n1 | -3%[46.1 µM] | 9% | 29%[46.1 µM] | 3.2µM* | -8
CSc1nccc(NC(=O)c2cccc(Br)c2)n1 | ? | ? | -2%[46.1 µM] | 10µM* | -32
O=C(NCCSCc1ccccc1Cl)C1CCN(S(=O)(=O)Cc2ccccc2)CC1 | 1%[46.1 µM] | -18% | -9%[46.1 µM] | / | 8
Cc1cccc(C)c1OC[C@H](O)CNS(=O)(=O)c1ccccc1C(=O)N1CCOCC1 | 12%[46.1 µM] | / | / | / | /
COc1ccc(OC)c(C(=O)CC2OC(=O)c3ccccc32)c1 (stereo not drawn) | ? | 14µM* | -4% | 8% | -90*
Cc1ccc(-c2c[n+](Cc3ccc(Cl)c(Cl)c3)c3n2CCC3)cc1 | ? | -22% | ? | -14% | -99*
Cc1ccc(C(=O)O/N=C(\N)c2ccccn2)cc1C | 0.71µM* | -98% | ? | 23% | ?
COc1cc2sc(C)nc2c2ccccc12 | / | -14% | / | 10µM* | 25
CC1CN(C(=O)c2cccc(Oc3ccccc3)c2)CC(C)O1 (stereo not drawn) | -5%[46.1 µM] | -13% | -3%[46.1 µM] | 4% | -5
COc1cccc2c1NC1(C)c3cc4c(cc3-n3nncc3CN1C2=O)OCO4 (stereo not drawn) | / | / | / | / | -11
COc1ccccc1Nc1nc2ccc(C)cc2n2cnnc12 | / | 18% | / | 6.3µM* | 64
COc1ccc(C(=O)Cn2c(C(C)=O)nc3ccccc32)cc1 | ? | 5% | ? | ? | -64*
COC(=O)C1=C(c2ccc(-c3ccccc3)c(F)c2)C[C@@H]2CC[C@H]1N2C(=O)NCC1CC1 | / | ? | / | ? | -39
Cc1cc(C)c2c(=O)cc(C(=O)Nc3ccc(S(=O)(=O)Nc4nc(C)cc(C)n4)cc3)oc2c1 | 21%[46.1 µM] | 14% | 0%[46.1 µM] | / | 25
Cc1ccc(S(=O)(=O)N2[C@H](c3ccc(Cl)cc3)CC(=O)[C@@H]3CN(S(=O)(=O)c4ccccc4C)[C@H](c4ccc(Cl)cc4)C[C@@H]32)cc1 | / | -25% | / | / | -89*
FC(F)(F)c1cccc(N2CCN(c3ncnc4c3nc3n4CCCC3)CC2)c1 | / | 20µM* | -1%[46.1 µM] | / | -73*
